Source: PubChem BioAssay (NCATS)
Inconclusive results are not listed. Calls of active or inactive are those of the source. Unless noted, calls come from the whole dose curve; as a rule, active = well fitted curve in the direction sought with a large enough effect; inconclusive = small, poorly fitted or top-dose-only effect, or another doubt; inactive = no such curve, though single readings can be large; an effect the other way counts as inactive or inconclusive.

Legend:
[1] = qHTS for Inhibitors of the Functional Ribonucleoprotein Complex (vRNP) of Lassa (LASV) Arenavirus: LASV Primary Screen - GLuc reporter signal (AID 1347082; calls by dose curve; tested in HEK293 reporter line; note: series mostly up to about 57 µM; nearly all actives have a fitted effect of over 60% in size)
[2] = qHTS for Inhibitors of the Functional Ribonucleoprotein Complex (vRNP) of Lassa (LASV) Arenavirus: Viability assay - alamar blue signal for LASV Primary Screen (AID 1347083; calls by dose curve; tested in HEK293 reporter line; note: nearly all actives have a fitted effect of over 80% in size; note: potency is the fitted concentration of half-maximal effect)
[3] = qHTS for Inhibitors of the Functional Ribonucleoprotein Complex (vRNP) of Lymphocytic Choriomeningitis Arenaviruses (LCMV): Viability assay - alamar blue signal for LCMV Primary Screen (AID 1347085; calls by dose curve; tested in HEK293 reporter line; note: nearly all actives have a fitted effect of over 80% in size; note: potency is the fitted concentration of half-maximal effect)
[4] = molecular target: Nucleoprotein (Lymphocytic choriomeningitis virus (strain Armstrong)) (UniProt P09992); assay: qHTS for Inhibitors of the Functional Ribonucleoprotein Complex (vRNP) of Lymphocytic Choriomeningitis Arenaviruses (LCMV): LCMV Primary Screen - GLuc reporter signal (AID 1347086; calls by dose curve; note: nearly all actives have a fitted effect of over 70% in size; note: potency is the fitted concentration of half-maximal effect)
Sequence of Nucleoprotein (Lymphocytic choriomeningitis virus (strain Armstrong)) (P09992 whole entry, looked up): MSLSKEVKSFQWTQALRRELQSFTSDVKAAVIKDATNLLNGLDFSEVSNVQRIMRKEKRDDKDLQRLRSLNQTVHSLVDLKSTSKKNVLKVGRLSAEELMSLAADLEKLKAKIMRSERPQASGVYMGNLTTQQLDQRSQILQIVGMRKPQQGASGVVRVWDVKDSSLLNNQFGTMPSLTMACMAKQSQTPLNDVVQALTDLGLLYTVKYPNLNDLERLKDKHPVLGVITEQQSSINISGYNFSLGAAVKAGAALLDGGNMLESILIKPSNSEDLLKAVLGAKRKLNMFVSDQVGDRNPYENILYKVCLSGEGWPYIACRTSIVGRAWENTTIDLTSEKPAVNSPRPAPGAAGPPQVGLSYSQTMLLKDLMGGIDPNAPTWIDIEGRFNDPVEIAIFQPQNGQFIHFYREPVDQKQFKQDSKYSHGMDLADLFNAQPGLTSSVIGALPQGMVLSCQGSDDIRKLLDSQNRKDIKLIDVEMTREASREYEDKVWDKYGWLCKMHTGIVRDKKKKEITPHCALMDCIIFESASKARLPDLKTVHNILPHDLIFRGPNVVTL

[5] = qHTS of pediatric cancer cell lines to identify multiple opportunities for drug repurposing: Primary screen for TC32 cells (AID 1347089); note: nearly all actives have a fitted effect of over 60% in size; note: potency is the fitted concentration of half-maximal effect
Procedure, shortened: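 TC32 cells, 500-1,000/well in growth medium, compound-treated 48 h at 37 °C; viability from CellTiter-Glo luminescence. Primary screen: MIPE 11-point (0.78 nM–46 µM final), NPC 8-point (0.59 nM–46 µM final); confirmatory at 11-point dilutions.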

[6] = qHTS of pediatric cancer cell lines to identify multiple opportunities for drug repurposing: Primary screen for SJ-GBM2 cells (AID 1347091); note: potency is the fitted concentration of half-maximal effect
Procedure, shortened: (§1)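 Viability measured as metabolically active cells via CellTiter-Glo luminescence following 48 hours of compound exposure, 11-point dilutions in confirmatory testing. 500-1,000 cells/well plated 5 hours before dosing; controls were DMSO and 2.3 µM bortezomib.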

[7] = qHTS of pediatric cancer cell lines to identify multiple opportunities for drug repurposing: Primary screen for A673 cells (AID 1347092); note: nearly all actives have a fitted effect of over 45% in size; note: potency is the fitted concentration of half-maximal effect
Procedure, shortened: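 A673 cells (500-1,000 cells/well) were treated 48 hours at 37 degrees C with compounds at 11-point (0.78 nM to 46 µM) or 8-point (0.59 nM to 46 µM) dilutions. Viability read by CellTiter-Glo luminescence; concentration-response curves fitted.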

[8] = qHTS of pediatric cancer cell lines to identify multiple opportunities for drug repurposing: Primary screen for SK-N-MC cells (AID 1347093); note: potency is the fitted concentration of half-maximal effect
Procedure, shortened: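 Metabolically active cells were quantified by ATP-dependent luminescence (CellTiter-Glo, 15 min at room temperature) following 48 h treatment. Cells had been plated at 500-1,000 per well and settled for 5 h beforehand.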

[9] = qHTS of pediatric cancer cell lines to identify multiple opportunities for drug repurposing: Primary screen for BT-37 cells (AID 1347094); note: potency is the fitted concentration of half-maximal effect
Procedure, shortened: (§2)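 500-1,000 cells/well; 5 h pre-incubation 37 °C/5% CO2; compound pinned; 48 h; CellTiter-Glo, 15 min RT; luminescence. MIPE 11-pt from 0.78 nM, NPC 8-pt from 0.59 nM final. Bortezomib 2.3 µM final as positive control.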

[10] = qHTS of pediatric cancer cell lines to identify multiple opportunities for drug repurposing: Primary screen for NB-EBc1 cells (AID 1347095); note: potency is the fitted concentration of half-maximal effect
Procedure, shortened: as §2

[11] = qHTS of pediatric cancer cell lines to identify multiple opportunities for drug repurposing: Primary screen for U-2 OS cells (AID 1347096); note: nearly all actives have a fitted effect of over 50% in size; note: potency is the fitted concentration of half-maximal effect
Procedure, shortened: (§3)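 Viability after 48 h compound treatment at 37C, 500-1,000 cells/well, read as ATP luminescence with CellTiter-Glo. Primary screens used 11-point (MIPE, 0.78 nM-46 µM) or 8-point (NPC, 0.59 nM-46 µM) final concentrations; follow-up screens used 11-point dilutions.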

[12] = qHTS of pediatric cancer cell lines to identify multiple opportunities for drug repurposing: Primary screen for Saos-2 cells (AID 1347097); note: nearly all actives have a fitted effect of over 40% in size; note: potency is the fitted concentration of half-maximal effect
Procedure, shortened: as §2

[13] = qHTS of pediatric cancer cell lines to identify multiple opportunities for drug repurposing: Primary screen for SK-N-SH cells (AID 1347098); note: nearly all actives have a fitted effect of over 65% in size; note: potency is the fitted concentration of half-maximal effect
Procedure, shortened: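 Cells (500-1,000/well) rested 5 h, then received compounds for 48 h; metabolically active cells were measured by CellTiter-Glo luminescence. Final concentrations spanned up to 46 µM (MIPE, 11-point) or 0.59 nM-46 µM (NPC, 8-point) in primary screens, 11-point in follow-ups.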

[14] = qHTS of pediatric cancer cell lines to identify multiple opportunities for drug repurposing: Primary screen for NB1643 cells (AID 1347099); note: nearly all actives have a fitted effect of over 50% in size; note: potency is the fitted concentration of half-maximal effect
Procedure, shortened: as §2

[15] = qHTS of pediatric cancer cell lines to identify multiple opportunities for drug repurposing: Primary screen for LAN-5 cells (AID 1347100); note: potency is the fitted concentration of half-maximal effect
Procedure, shortened: as §3

[16] = qHTS of pediatric cancer cell lines to identify multiple opportunities for drug repurposing: Primary screen for DAOY cells (AID 1347090); note: nearly all actives have a fitted effect of over 55% in size; note: potency is the fitted concentration of half-maximal effect
Procedure, shortened: as §1

Measured: Potency

COc1cccc2c1[C@]13CCN(CC4CC4)[C@H](C2)[C@]1(OC)CCC(=O)C3
not listed: [16]
inactive: all other assays above

Clc1ccccc1C(c1ccccc1)(c1ccccc1)n1cccn1
not listed: [6] | [10] | [14] | [16]
inactive: all other assays above

CC(=Cc1csc(C)n1)[C@@H]1C[C@H]2O[C@]2(C)CCC[C@H](C)[C@@H](O)[C@@H](C)C(=O)C(C)(C)[C@@H](O)CC(=O)O1
active: [5] 0.0037 µM | [6] 0.0296 µM | [8] 0.001 µM | [10] 0.0166 µM | [12] 0.001 µM | [15] 0.001 µM
inactive: [1] | [2] | [3] | [4] | [11] | [14]

CN(C)NC(=O)CCC(=O)O
not listed: [12] | [13] | [14] | [16]
inactive: all other assays above

O=[N+]([O-])c1c2ccccc2cc2ccccc12
inactive: [1] | [2] | [3] | [4] | [5] | [6] | [11] | [15]

O=C1CCC[C@@H]2[C@H]3CCCN4CCC[C@@H](CN12)[C@@H]34
not listed: [5] | [13]
inactive: all other assays above

CN(C)c1ccc(Nc2nc(N)n(C(=O)c3c(F)cccc3F)n2)cc1
inactive: [1] | [4]
active: [2] 21.7 µM

N#CCNC(=O)c1ccc(-c2ccnc(Nc3ccc(N4CCOCC4)cc3)n2)cc1
inactive: [1] | [4]
active: [2] 21.7 µM

CC1(N2CCC(n3c([C@@H]4CCCNC4)nc4ccccc43)CC2)CCCCCCC1
active: [7] 11.8 µM | [15] 20.9 µM
inactive: [1] | [2] | [3] | [4] | [5] | [10] | [11] | [14]

CC(=O)N(C)c1cccc(-c2ccnc3c(C(=O)c4cccs4)cnn23)c1
not listed: [3] | [13]
inactive: all other assays above

CC(C)[C@]12O[C@@H]1[C@@H]1O[C@]13[C@]1(O[C@H]1C[C@@H]1C4=C(CC[C@@]13C)C(=O)OC4)[C@H]2O
active: [6] 0.001 µM | [7] 0.001 µM | [8] 0.001 µM | [9] 0.001 µM | [10] 0.001 µM | [11] 0.001 µM | [12] 1.66 µM
inactive: [1] | [2] | [3] | [4] | [14] | [15]

CCCN(CCC)c1c([N+](=O)[O-])cc(S(N)(=O)=O)cc1[N+](=O)[O-]
inactive: [1] | [2] | [3] | [4]
active: [16] 48.6 µM | [6] 43.3 µM | [8] 38.6 µM | [10] 30.6 µM | [12] 30.6 µM | [13] 49.8 µM | [14] 48.6 µM

CC(C)Oc1cccc(NC(=O)c2ccccc2C(F)(F)F)c1
inactive: [1] | [2] | [3] | [5] | [16] | [7] | [9] | [11] | [14]

CCCCCCCCc1ccc(O)cc1
inactive: [1] | [2] | [3] | [4] | [16] | [11] | [14]
active: [12] 39 µM

COCC1(CO)C(=O)C2CCN1CC2 (stereo not drawn)
active: [3] 12.2 µM | [5] 20.8 µM | [6] 2.09 µM | [7] 2.35 µM | [8] 1.18 µM | [9] 1.22 µM | [10] 0.264 µM | [12] 8.33 µM | [13] 1.08 µM | [14] 5.9 µM | [15] 0.833 µM
inactive: [1] | [2] | [11]

CC(=O)Nc1sc2c(c1-c1nc3ccccc3s1)CNC2
inactive: [1]
active: [2] 0.0054 µM | [4] 0.0027 µM

Clc1ccc2ncc(-c3cccc(NC4CNC4)n3)n2c1
active: [2] 21.7 µM
inactive: [1] | [4]

O=S(=O)(CC1CS1)c1ccc(Oc2ccccc2)cc1 (stereo not drawn)
inactive: [1] | [2] | [3] | [4] | [11]
active: [6] 26.4 µM | [7] 9.35 µM | [10] 23.5 µM | [12] 18.7 µM | [14] 18.7 µM | [15] 23.5 µM

ClC1=C(Cl)[C@]2(Cl)[C@@H]3[C@@H]4C[C@@H]([C@H]5O[C@@H]45)[C@@H]3[C@@]1(Cl)C2(Cl)Cl
inactive: [1] | [2] | [3] | [4] | [5] | [11]
active: [8] 19.3 µM | [12] 38.6 µM

O=c1cccc2n1CC1CNC[C@H]2C1
active: [2] 27.3 µM | [6] 5.9 µM | [7] 4.69 µM | [8] 4.69 µM | [13] 24.1 µM | [14] 5.9 µM | [15] 2.96 µM
inactive: [1] | [4] | [5]
